# Measurements: publication PMC7862700, “An all-to-all approach to the identification of sequence-specific readers for epigenetic DNA modifications on cytosine”
# Tests used:
# Assay in all cases: DAPPL (digital affinity profiling via proximity ligation, sequencing); 10 mM Tris-HCl pH 7.5, 50 mM NaCl, 1 mM DTT, 4% glycerol, room temperature, 30 min; GST-TFs on glutathione beads, 16-mer random dsDNA library, 0.1% formaldehyde crosslink after washing; high values mean tight binding
# FLI1 = target: T1, FLI1 (Homo sapiens, UniProt Q01543 1-452); conditions: protein: recombinant; tags: N-terminal GST; dsDNA, one strand shown
# T1 sequence: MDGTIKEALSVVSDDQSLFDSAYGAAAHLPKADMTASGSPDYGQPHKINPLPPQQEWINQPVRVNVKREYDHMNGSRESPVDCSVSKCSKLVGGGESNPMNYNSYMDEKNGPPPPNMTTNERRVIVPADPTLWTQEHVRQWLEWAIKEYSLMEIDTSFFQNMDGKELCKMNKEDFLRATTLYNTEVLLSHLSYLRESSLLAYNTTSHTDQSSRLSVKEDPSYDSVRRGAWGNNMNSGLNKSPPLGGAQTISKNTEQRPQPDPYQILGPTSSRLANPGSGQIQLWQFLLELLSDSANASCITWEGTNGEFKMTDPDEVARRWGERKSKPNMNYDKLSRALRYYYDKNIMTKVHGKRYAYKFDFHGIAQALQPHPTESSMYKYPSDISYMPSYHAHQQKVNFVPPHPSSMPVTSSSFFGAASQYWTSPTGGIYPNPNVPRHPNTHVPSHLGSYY
# Procedure, shortened: (§1)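 A tag-only sample was pooled with DNA-barcoded human transcription factors that had been expressed in yeast as GST fusions and captured on glutathione beads. The pools were incubated for 30 min at room temperature with 200 nmole of a random double-stranded 16-mer DNA library in Tris/NaCl/DTT/glycerol buffer, then washed, crosslinked with 0.1% formaldehyde, proximity-ligated (BsaI/T4 ligase, 1 h, 37 °C), PCR-amplified and sequenced on an Illumina NextSeq500. Binding signal is each hexamer's read frequency for a factor divided by its frequency for the tag-only sample.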
# ELK1 = target: T2, ELK1 (Homo sapiens, UniProt P19419 1-428); conditions: protein: recombinant; tags: N-terminal GST; dsDNA, one strand shown
# T2 sequence: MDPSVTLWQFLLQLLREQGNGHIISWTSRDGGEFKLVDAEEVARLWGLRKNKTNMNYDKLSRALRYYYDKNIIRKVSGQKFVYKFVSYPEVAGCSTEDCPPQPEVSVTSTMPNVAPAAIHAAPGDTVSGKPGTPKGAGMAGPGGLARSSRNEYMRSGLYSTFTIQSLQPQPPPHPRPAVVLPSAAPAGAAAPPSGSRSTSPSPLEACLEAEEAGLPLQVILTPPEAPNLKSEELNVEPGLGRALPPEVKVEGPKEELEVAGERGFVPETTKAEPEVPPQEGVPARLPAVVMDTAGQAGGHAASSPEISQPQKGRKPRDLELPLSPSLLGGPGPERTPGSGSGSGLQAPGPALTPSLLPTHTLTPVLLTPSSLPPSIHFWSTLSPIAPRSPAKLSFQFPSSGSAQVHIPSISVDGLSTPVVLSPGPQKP
# Procedure, shortened: as §1
# GABPA = target: T3, GABPA (Homo sapiens, UniProt Q06546 1-454); conditions: protein: recombinant; tags: N-terminal GST; dsDNA, one strand shown
# T3 sequence: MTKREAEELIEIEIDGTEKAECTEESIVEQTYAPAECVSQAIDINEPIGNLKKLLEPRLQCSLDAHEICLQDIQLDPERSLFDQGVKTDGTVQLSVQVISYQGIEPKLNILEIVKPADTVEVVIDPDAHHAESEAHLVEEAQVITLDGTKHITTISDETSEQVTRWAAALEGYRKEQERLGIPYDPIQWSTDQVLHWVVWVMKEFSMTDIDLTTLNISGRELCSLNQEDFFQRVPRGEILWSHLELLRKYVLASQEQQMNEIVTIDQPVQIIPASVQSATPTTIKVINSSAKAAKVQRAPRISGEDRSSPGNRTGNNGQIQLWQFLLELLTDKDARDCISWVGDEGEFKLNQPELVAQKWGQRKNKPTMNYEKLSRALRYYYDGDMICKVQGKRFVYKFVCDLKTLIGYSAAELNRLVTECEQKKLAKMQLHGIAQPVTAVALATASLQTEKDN
# Procedure, shortened: as §1
# ERG = target: T4, ERG (Homo sapiens, UniProt P11308 1-479); conditions: protein: recombinant; tags: N-terminal GST; dsDNA, one strand shown
# T4 sequence: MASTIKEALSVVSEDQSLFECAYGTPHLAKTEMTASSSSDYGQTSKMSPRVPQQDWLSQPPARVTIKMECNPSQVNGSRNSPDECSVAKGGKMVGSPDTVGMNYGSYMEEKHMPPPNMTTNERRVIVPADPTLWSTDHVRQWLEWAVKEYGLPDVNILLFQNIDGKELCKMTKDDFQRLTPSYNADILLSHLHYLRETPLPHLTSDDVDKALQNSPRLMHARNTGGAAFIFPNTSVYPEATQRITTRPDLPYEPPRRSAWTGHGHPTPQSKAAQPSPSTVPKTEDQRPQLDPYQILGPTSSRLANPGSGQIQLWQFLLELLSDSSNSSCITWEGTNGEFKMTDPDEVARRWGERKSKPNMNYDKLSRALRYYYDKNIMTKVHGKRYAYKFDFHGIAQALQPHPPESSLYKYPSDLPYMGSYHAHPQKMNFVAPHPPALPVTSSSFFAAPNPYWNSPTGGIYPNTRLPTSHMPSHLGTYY
# Procedure, shortened: as §1
# ELF1 = ELF1 (Homo sapiens, UniProt P32519 1-619); conditions: protein: recombinant; tags: N-terminal GST; dsDNA, one strand shown
# Procedure, shortened: as §1
# EHF = target: T5, EHF (Homo sapiens, UniProt Q9NZC4 1-300); conditions: protein: recombinant; tags: N-terminal GST; dsDNA, one strand shown
# T5 sequence: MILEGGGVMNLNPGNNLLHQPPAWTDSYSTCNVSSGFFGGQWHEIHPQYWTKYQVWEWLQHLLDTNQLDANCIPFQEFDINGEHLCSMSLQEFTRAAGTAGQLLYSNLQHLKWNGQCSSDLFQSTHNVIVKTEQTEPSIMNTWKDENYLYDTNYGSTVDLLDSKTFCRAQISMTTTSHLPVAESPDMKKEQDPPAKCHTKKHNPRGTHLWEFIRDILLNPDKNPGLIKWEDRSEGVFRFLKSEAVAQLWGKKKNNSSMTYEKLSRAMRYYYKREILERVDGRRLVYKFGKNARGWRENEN
# Procedure, shortened: as §1
# SPI1 = SPI1 (Homo sapiens, UniProt P17947 1-270); conditions: protein: recombinant; tags: N-terminal GST; dsDNA, one strand shown
# Procedure, shortened: as §1
# SPIB = SPIB (Homo sapiens, UniProt Q01892 1-262); conditions: protein: recombinant; tags: N-terminal GST; dsDNA, one strand shown
# Procedure, shortened: as §1
# ELK3 = target: T6, ELK3 (Homo sapiens, UniProt P41970 1-407); conditions: protein: recombinant; tags: N-terminal GST; dsDNA, one strand shown
# T6 sequence: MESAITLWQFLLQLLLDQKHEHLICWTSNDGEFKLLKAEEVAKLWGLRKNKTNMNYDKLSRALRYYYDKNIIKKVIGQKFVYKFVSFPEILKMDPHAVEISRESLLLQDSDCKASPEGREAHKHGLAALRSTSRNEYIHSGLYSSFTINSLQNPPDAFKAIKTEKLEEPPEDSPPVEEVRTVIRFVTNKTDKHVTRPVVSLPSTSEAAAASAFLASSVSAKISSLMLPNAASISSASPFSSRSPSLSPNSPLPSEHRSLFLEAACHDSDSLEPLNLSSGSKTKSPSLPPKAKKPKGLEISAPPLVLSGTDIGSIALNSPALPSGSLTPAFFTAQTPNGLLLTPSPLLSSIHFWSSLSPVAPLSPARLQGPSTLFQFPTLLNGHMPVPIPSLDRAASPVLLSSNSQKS
# Procedure, shortened: as §1
# FEV = target: T7, FEV (Homo sapiens, UniProt Q99581 1-238); conditions: protein: recombinant; tags: N-terminal GST; dsDNA, one strand shown
# T7 sequence: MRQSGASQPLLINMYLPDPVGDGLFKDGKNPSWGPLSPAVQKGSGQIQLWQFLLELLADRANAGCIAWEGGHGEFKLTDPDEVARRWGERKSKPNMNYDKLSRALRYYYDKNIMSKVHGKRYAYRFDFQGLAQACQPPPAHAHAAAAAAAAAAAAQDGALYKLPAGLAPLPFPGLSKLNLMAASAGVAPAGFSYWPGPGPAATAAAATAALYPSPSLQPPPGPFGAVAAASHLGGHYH
# Procedure, shortened: as §1
# ETV5 = ETV5 (Homo sapiens, UniProt P41161 1-510); conditions: protein: recombinant; tags: N-terminal GST; dsDNA, one strand shown
# Procedure, shortened: as §1
# HSF1 = HSF1 (Homo sapiens, UniProt Q00613 1-529); conditions: protein: recombinant; tags: N-terminal GST; chain copies: 3; dsDNA, one strand shown
# Procedure, shortened: as §1
# SPIC = target: T8, SPIC (Homo sapiens, UniProt Q8N5J4 1-248); conditions: protein: recombinant; tags: N-terminal GST; dsDNA, one strand shown
# T8 sequence: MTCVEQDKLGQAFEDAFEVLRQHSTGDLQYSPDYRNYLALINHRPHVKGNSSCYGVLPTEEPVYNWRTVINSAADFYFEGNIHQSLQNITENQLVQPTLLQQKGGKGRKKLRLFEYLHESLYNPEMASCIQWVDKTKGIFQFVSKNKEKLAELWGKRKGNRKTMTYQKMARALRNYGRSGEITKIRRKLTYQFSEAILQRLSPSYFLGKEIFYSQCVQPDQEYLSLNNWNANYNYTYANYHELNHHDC
# Procedure, shortened: as §1
# ELF4 = ELF4 (Homo sapiens, UniProt Q99607 1-663); conditions: protein: recombinant; tags: N-terminal GST; dsDNA, one strand shown
# Procedure, shortened: as §1
# ELK4 = target: T9, ELK4 (Homo sapiens, UniProt P28324-2 1-405); conditions: protein: recombinant; tags: N-terminal GST; dsDNA, one strand shown
# T9 sequence: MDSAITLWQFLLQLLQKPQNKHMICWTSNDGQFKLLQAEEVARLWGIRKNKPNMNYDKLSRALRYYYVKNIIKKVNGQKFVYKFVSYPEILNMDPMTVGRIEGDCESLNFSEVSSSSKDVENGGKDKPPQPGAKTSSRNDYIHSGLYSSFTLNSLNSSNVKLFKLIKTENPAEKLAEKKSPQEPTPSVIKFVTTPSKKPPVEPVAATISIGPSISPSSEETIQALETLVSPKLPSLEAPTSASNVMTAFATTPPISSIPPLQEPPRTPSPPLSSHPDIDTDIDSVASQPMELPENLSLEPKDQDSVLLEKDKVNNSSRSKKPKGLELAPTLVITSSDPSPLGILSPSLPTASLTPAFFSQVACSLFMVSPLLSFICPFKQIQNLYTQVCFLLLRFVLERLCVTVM
# Procedure, shortened: as §1
# ETV2 = target: T10, ETV2 (Homo sapiens, UniProt O00321 1-342); conditions: protein: recombinant; tags: N-terminal GST; dsDNA, one strand shown
# T10 sequence: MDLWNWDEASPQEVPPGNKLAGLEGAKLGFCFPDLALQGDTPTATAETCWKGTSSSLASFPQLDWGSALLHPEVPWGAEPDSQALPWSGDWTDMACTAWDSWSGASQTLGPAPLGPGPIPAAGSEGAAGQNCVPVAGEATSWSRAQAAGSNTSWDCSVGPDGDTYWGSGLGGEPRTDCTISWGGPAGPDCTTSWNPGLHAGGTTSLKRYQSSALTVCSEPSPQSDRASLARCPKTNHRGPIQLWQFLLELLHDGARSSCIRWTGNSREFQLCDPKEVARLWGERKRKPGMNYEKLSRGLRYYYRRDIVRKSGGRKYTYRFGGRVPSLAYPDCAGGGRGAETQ
# Procedure, shortened: as §1
# ELF3 = target: T11, ELF3 (Homo sapiens, UniProt P78545 1-371); conditions: protein: recombinant; tags: N-terminal GST; dsDNA, one strand shown
# T11 sequence: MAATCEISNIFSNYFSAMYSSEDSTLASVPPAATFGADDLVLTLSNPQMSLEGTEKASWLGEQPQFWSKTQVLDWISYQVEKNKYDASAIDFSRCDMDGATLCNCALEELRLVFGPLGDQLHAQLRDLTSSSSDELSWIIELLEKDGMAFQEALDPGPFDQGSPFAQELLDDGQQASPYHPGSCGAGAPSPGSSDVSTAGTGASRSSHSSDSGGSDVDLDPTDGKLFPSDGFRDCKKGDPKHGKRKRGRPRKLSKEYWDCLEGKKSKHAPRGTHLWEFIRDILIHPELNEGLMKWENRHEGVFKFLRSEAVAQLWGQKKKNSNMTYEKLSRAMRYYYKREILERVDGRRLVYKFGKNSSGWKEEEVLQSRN
# Procedure, shortened: as §1
# CRX = CRX (Homo sapiens, UniProt O43186 1-299); conditions: protein: recombinant; tags: N-terminal GST; dsDNA, one strand shown
# Procedure, shortened: as §1
# ETV1 = ETV1 (Homo sapiens, UniProt P50549 1-477); conditions: protein: recombinant; tags: N-terminal GST; dsDNA, one strand shown
# Procedure, shortened: as §1
# ELF4, sequence (Q99607 whole entry): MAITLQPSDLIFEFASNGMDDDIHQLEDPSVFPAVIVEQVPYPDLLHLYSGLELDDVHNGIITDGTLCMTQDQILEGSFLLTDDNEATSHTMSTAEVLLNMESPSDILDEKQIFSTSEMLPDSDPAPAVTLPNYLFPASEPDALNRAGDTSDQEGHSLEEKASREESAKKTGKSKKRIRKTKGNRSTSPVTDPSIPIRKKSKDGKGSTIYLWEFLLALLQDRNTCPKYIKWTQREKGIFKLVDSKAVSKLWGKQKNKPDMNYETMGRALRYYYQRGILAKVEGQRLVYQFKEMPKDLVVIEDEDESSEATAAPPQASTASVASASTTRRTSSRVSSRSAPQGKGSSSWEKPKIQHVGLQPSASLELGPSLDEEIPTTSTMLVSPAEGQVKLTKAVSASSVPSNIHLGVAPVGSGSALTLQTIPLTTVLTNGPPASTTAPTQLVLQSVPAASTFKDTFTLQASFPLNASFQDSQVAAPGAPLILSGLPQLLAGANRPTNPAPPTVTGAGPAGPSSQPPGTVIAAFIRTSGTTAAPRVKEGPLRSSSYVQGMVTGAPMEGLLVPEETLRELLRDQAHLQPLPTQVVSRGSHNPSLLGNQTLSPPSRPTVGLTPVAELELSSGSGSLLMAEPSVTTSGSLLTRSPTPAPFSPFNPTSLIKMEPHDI
# ETV5, sequence (P41161 whole entry): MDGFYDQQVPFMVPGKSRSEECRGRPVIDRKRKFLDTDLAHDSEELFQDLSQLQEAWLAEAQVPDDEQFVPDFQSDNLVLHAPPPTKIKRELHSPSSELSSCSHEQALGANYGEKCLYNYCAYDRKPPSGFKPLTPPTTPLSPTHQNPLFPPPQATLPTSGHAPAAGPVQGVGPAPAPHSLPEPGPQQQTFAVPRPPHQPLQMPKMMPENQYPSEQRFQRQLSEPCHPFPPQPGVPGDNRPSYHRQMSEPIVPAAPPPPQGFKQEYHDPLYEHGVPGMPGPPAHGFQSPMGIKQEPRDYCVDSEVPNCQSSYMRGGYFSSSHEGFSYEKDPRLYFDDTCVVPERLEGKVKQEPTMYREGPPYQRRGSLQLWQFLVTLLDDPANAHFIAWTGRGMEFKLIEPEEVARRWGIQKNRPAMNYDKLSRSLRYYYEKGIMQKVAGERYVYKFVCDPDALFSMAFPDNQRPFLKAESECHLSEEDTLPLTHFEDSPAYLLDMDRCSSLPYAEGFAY
# ETV1, sequence (P50549 whole entry): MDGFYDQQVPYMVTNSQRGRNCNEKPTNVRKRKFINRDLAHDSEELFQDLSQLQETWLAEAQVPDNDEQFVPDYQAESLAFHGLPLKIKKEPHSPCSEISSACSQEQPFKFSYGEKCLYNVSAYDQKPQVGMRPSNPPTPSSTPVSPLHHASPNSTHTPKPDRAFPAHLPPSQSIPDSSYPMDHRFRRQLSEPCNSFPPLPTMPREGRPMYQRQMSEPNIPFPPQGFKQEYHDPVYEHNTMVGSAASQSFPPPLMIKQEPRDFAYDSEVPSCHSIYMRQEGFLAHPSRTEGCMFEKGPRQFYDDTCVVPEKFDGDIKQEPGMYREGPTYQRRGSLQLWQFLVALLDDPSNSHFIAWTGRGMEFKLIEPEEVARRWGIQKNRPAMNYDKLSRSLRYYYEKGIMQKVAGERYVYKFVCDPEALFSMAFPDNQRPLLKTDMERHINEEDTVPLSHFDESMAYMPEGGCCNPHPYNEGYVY
# SPIB, sequence (Q01892 whole entry): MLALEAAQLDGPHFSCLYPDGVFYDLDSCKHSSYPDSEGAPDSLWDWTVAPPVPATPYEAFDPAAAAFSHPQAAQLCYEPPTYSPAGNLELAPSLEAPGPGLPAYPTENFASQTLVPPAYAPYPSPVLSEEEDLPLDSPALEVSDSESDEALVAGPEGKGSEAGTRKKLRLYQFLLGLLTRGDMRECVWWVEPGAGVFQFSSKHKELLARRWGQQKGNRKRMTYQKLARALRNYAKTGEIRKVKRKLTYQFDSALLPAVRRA
# HSF1, sequence (Q00613 whole entry): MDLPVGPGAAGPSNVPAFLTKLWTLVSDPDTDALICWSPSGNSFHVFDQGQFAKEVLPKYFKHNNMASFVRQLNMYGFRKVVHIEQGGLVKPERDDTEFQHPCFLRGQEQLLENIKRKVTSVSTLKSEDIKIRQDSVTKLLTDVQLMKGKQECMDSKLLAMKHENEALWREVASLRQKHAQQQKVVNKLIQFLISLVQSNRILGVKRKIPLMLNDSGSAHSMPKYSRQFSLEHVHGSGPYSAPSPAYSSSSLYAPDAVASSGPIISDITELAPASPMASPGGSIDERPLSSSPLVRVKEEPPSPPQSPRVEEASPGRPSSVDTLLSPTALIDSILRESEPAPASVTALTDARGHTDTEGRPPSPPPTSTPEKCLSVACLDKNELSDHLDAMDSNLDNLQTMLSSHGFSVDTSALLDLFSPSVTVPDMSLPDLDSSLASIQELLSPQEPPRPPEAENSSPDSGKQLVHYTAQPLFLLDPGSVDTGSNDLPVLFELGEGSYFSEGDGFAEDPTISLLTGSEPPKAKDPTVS
# CRX, sequence (O43186 whole entry): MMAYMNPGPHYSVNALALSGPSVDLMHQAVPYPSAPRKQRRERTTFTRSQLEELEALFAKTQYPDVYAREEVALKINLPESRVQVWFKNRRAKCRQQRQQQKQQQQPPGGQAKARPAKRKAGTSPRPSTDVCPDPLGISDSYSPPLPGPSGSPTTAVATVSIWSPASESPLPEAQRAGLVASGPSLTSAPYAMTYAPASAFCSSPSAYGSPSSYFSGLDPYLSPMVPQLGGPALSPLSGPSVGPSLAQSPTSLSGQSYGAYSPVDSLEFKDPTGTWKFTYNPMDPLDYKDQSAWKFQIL
# ELF1, sequence (P32519 whole entry): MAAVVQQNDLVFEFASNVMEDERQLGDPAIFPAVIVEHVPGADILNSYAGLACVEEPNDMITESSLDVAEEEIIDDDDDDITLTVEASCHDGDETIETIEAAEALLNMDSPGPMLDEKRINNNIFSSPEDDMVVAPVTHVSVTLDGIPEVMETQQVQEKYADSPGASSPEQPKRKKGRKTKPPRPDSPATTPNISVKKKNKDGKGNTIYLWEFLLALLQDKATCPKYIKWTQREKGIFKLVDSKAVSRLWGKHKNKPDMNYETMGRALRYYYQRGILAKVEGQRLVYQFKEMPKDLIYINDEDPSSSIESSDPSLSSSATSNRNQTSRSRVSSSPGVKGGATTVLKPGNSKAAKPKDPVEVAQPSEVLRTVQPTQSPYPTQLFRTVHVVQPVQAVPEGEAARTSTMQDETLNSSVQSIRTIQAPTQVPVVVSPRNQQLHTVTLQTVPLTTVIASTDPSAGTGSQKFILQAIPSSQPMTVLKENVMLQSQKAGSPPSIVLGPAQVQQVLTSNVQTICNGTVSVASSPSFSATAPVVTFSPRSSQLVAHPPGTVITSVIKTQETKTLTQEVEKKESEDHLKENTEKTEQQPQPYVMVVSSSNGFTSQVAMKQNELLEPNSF
sequence,measurement,setting,value
CTTTAT,binding signal,FLI1,"1.19 fold enrichment (6-mer frequency, TF over GST control)"
same,binding signal,ELK1,"1.19 fold enrichment (6-mer frequency, TF over GST control)"
same,binding signal,GABPA,"1.18 fold enrichment (6-mer frequency, TF over GST control)"
same,binding signal,ERG,"1.16 fold enrichment (6-mer frequency, TF over GST control)"
same,binding signal,ELF1,"1.17 fold enrichment (6-mer frequency, TF over GST control)"
same,binding signal,EHF,"1.34 fold enrichment (6-mer frequency, TF over GST control)"
same,binding signal,SPI1,"1.25 fold enrichment (6-mer frequency, TF over GST control)"
same,binding signal,SPIB,"1.19 fold enrichment (6-mer frequency, TF over GST control)"
same,binding signal,ELK3,"1.25 fold enrichment (6-mer frequency, TF over GST control)"
same,binding signal,FEV,"1.17 fold enrichment (6-mer frequency, TF over GST control)"
same,binding signal,ETV5,"1.21 fold enrichment (6-mer frequency, TF over GST control)"
same,binding signal,HSF1,"1.23 fold enrichment (6-mer frequency, TF over GST control)"
same,binding signal,SPIC,"1.21 fold enrichment (6-mer frequency, TF over GST control)"
same,binding signal,ELF4,"1.19 fold enrichment (6-mer frequency, TF over GST control)"
same,binding signal,ELK4,"1.29 fold enrichment (6-mer frequency, TF over GST control)"
same,binding signal,ETV2,"1.29 fold enrichment (6-mer frequency, TF over GST control)"
same,binding signal,ELF3,"1.21 fold enrichment (6-mer frequency, TF over GST control)"
same,binding signal,CRX,"1.65 fold enrichment (6-mer frequency, TF over GST control)"
same,binding signal,ETV1,"1.22 fold enrichment (6-mer frequency, TF over GST control)"
